# Counter-ions that a name gives are not always drawn. Unmarked numbers belong to inactive results.
# System: NCI-H1688
# Assay: inhibition of cell viability relative to untreated control (fraction); higher = stronger growth inhibition, active = 0.5 or more
# Settings: 30 µM; 24 h
# Summary of the method: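 Values are inhibition of cell viability expressed as a fraction, derived from viability normalised to untreated cells. NCI-H1688 small cell lung cancer cells in 96-well plates were exposed to a natural compound library (TargetMol) at 30 µM for 24 h at 37°C with 5% CO2, and Cell Counting Kit-8 absorbance at 450 nm was then read.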
row,Compound,inhibition of cell viability
1,CN(C)[C@@H]1C(O)=C(C(N)=O)C(=O)[C@@]2(O)C(O)=C3C(=O)c4c(O)ccc(Cl)c4[C@@](C)(O)[C@H]3C[C@@H]12 [Chlortetracycline hydrochloride],-0.0618
2,Cc1cc(O)c2c(c1)C(=O)c1cc(O)cc(O)c1C2=O [Emodin],0.493
3,COc1cc(/C=C/c2ccc(O)cc2)cc(OC)c1 [Pterostilbene],0.252
4,CN[C@@H]1[C@H](O[C@H]2[C@H](O[C@H]3[C@H](O)[C@@H](O)[C@H](N=C(N)N)[C@@H](O)[C@@H]3N=C(N)N)O[C@@H](C)[C@]2(O)C=O)O[C@@H](CO)[C@H](O)[C@H]1O [Streptomycin sulfate],-0.138
5,CC1(C)CCC[C@](C)([C@H]2CC[C@]3(C)[C@@H]2[C@H](O)C[C@@H]2[C@@]4(C)CC[C@H](O)C(C)(C)[C@@H]4CC[C@]23C)O1 [Panaxadiol],-0.0255
6,C[C@H](CC[C@@H](O[C@@H]1O[C@H](CO[C@@H]2O[C@H](CO)[C@@H](O)[C@H](O)[C@H]2O)[C@@H](O)[C@H](O)[C@H]1O[C@@H]1O[C@H](CO)[C@@H](O)[C@H](O)[C@H]1O)C(C)(C)O)[C@H]1CC[C@@]2(C)[C@@H]3CC=C4[C@@H](CC[C@H](O[C@@H]5O[C@H](CO[C@@H]6O[C@H](CO)[C@@H](O)[C@H](O)[C@H]6O)[C@@H](O)[C@H](O)[C@H]5O)C4(C)C)[C@]3(C)[C@H](O)C[C@]12C [Mogroside V],0.121

# — the supplement of paper PMC11634586
